DUSP3 inh = blocks the human dual specificity phosphatase VHR1; recombinant VHR phosphatase, colorimetric substrate read-out; actives 0.7% (n = 50,000); P51452; inhibition, % at 20 µM; in the data active = inhibition above about 60%
Target sequence (P51452 whole entry, looked up): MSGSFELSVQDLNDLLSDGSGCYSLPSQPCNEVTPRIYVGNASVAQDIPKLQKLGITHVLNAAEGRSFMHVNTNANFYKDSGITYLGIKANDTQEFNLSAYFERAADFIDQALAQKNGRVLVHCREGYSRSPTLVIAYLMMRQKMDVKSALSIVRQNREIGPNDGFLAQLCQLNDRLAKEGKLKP
Active calls of the source: *. Many of the other results were omitted from the sample, so hits are more common in it than they were.

SMILES	DUSP3 inh
O=C1NC(=S)N(c2cccc(Br)c2)C(=O)/C1=C/C=C/c1ccccc1	69*
Cc1cc(Cl)ccc1OCC(=O)NNC(=O)CC#N	6
O=C1CC(c2ccc(F)c(F)c2)c2cc(Br)c3ccccc3c2N1 (stereo not drawn)	6
Cc1sc(NC(=O)c2cc(-c3cccs3)nc3ccccc23)c(C(N)=O)c1C	88*
N#CC1=C(SCc2ccccc2)NC(=O)C(C#N)C12CCCCC2 (stereo not drawn)	-9
Cc1ccc(C=C2C(=O)NC(=S)N(c3ccccc3Cl)C2=O)o1	-5
N#C/C(=C\c1ccc(-c2ccc3c(c2)COC3=O)o1)c1nc2ccccc2[nH]1	64*
C=CCOc1ccc(Cl)cc1/C=C1/C(=N)N2N=C(CCC)SC2=NC1=O	108*
Cc1cc(-c2nc3ccc(Br)cc3c(=O)o2)ccc1[N+](=O)[O-]	0
O=C(CC1CCCCC1)Nc1ccccc1	97*
Fc1ccccc1-n1nnnc1SCc1cc2c(cc1Cl)OCO2	114*
CC1(C)CC(=O)C(C2(O)C(=O)Nc3ccc(Br)cc32)CO1 (stereo not drawn)	-11
Cc1ccc(S(=O)(=O)/N=C2\C=C(Sc3ncn[nH]3)C(=O)c3ccccc32)cc1	64*
CCOc1ccccc1C1Nc2ccccc2NC2=C1C(=O)CC(c1ccc(OC)c(OC)c1)C2 (stereo not drawn)	44
COC(=O)CN1C(=O)/C(=C\c2ccc(C)cc2)SC1=S	13
Cc1cc(C)nc(/N=C(/NC(=O)c2ccccc2)Nc2cccc(C(F)(F)F)c2)n1	-14
O=C(Nc1nc2ccc([N+](=O)[O-])cc2s1)c1cccc(Oc2ccccc2)c1	-24
Cc1cccc(NC(=O)C2CC2(c2ccccc2)c2ccccc2)c1C (stereo not drawn)	5
Cc1cc(OCC(=O)N2CCN(c3ccccc3)CC2)ccc1Br	0
COc1ccc(C(=O)N2CCN(Cc3ccccc3F)CC2)cc1OC	-6
Cc1nc2ccccc2n1C1CC(=O)N(c2ccc(Br)cc2)C1=O (stereo not drawn)	-4
COc1cc(/C=C2/C(=N)N3N=C(C(C)C)SC3=NC2=O)cc(Cl)c1OCCOc1ccccc1	4
Cc1ccc(-n2c(O)c(/C=C3\C=Nc4ccccc43)c(=O)[nH]c2=S)cc1	64*
O=C(/C=C/c1ccc(-c2ccccc2[N+](=O)[O-])o1)Nc1ccc(-c2nc3ccccc3o2)cc1	106*
COc1ccc(C2CC(=O)C3=C(C2)Nc2ccccc2NC3c2cccc(OC)c2OC)cc1OC (stereo not drawn)	-1
SMILES	DUSP3 inh
COc1ccc(/C=N/N2CCN(Cc3cccc4ccccc34)CC2)c(OC)c1	-2
CCOc1cc(CNc2ccccc2)ccc1OC	-104
COc1cccc(-c2cc(C(=O)Nc3sc(C)c(C)c3C(N)=O)c3ccccc3n2)c1	7
Cc1ccc(NC(=O)C2CC(=O)N(c3ccc(Br)cc3)C2)cc1C (stereo not drawn)	-6
CCN1C(=O)/C(=C\c2ccc(-c3ccccc3Cl)o2)SC1=S	-3
COC(=O)c1ccccc1NC(=O)COc1ccc2ccccc2c1	-8
C(/C=C/c1ccco1)=N/N1CCN(c2ccccc2)CC1	41
N#C/C(=C\c1ccc(OCc2ccccc2)cc1)c1nc(-c2ccccc2)cs1	-3
CCOC(=O)c1[nH]nc2c1C(=O)N(c1ccc(OC)c(Br)c1)C2=O	4
Cc1cc(C)n(C(=O)c2cc(-c3ccccc3)nc3ccccc23)n1	8
Cc1cc2[nH]c(=O)cc(-c3ccccc3)n2n1	-13
CCOC(=O)c1c(NC(=O)c2cccc(OC)c2)sc(C(=O)Nc2ccccc2F)c1C	115*
COc1cccc(OC)c1OCCOCCOc1ncnc2ccccc12	5
CCOC(=O)c1ccc(NC(=O)c2ccc(I)cc2)cc1	-10
CCN(CC)C(=O)c1ccccc1NC(=O)c1ccccc1Cl	-4
O=c1[nH]c(=S)n(-c2ccc(Cl)c(Cl)c2)c(O)c1/C=C1/C=Nc2ccccc21	-3
Cc1cc(C(=O)N/N=C/c2ccc(-c3cccc(C(=O)O)c3)o2)n[nH]1	16
COc1ccc(N2Cc3ccc(C(=O)N/N=C\c4ccc(Br)cc4)cc3C2)cc1	-15
COc1ccc(C=C2C(=O)c3ccccc3C2=O)c(OC)c1	-18
COc1c(Cl)cc(Cl)cc1/C=C(\C#N)c1nn(CCO)c(N)c1C#N	19
COc1ccc(CNCc2cc(OC)c(OC)cc2OC)cc1	-22
CCOc1ccc(NC(=O)C(=O)N/N=C/c2cccs2)cc1	-10
CCOc1cc(C=C2C(=O)NC(=O)NC2=O)ccc1OCc1ccccc1	6
O=C(Nc1ccc(Cl)c2c1C(=O)c1ccccc1C2=O)c1ccc([N+](=O)[O-])cc1Cl	-6
Cn1c(O)c(/C=C2/C=CC=N2)c(=O)n(-c2ccccc2)c1=S	69*
SMILES	DUSP3 inh
CN1CCc2c(sc3c2C(=O)NC(c2ccc(Cl)s2)N3)C1 (stereo not drawn)	1
O=C1NC(=S)N(c2cccc(Cl)c2)C(=O)/C1=C/c1ccc(Cl)cc1	17
Cc1ccc(C)n1-c1cc(C(=O)O)cc(C(=O)O)c1	26
COc1ccc(N2C(=O)c3ccc4c5c(ccc(c35)C2=O)CC4)c(OC)c1	6
COc1ccc(Nc2ncnc3[nH]ncc23)cc1	-11
Cc1cc(/C=C2\C(=O)NC(=S)N(c3ccc(Cl)cc3)C2=O)c(C)n1C	5
